Test results taken from PubChem BioAssay (Tox21).
Calls of active or inactive are those of the source. Unless noted, the call rests on the fitted dose curve; in most records, active means well fitted curve in the direction sought with a large enough effect in the repeat runs; inconclusive means weak or mixed curves; inactive means no such curve, though single readings can be large; an effect the other way counts as inactive or inconclusive.

Columns and labels:
[1] = qHTS assay for small molecules that induce genotoxicity in human embryonic kidney cells expressing luciferase-tagged ATAD5 (AID 651632); further: nearly all actives have a fitted effect of over 15% in size
In short: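 Quantitative HTS in HEK293T expressing luciferase-tagged ATAD5, whose levels rise upon DNA damage. Exposure ran 16 hr at 37C and 5% CO2, with luminescence read 30 min after Amplite addition at room temperature.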

[2] = qHTS assay for small molecule agonists of the p53 signaling pathway - cell viability (AID 651633; calls by dose curve;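 further: p53RE-bla HCT reporter cells with a stable beta-lactamase p53 reporter; nearly all actives have a fitted effect of over 30% in size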)
In short: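 p53RE-bla cells were treated with compound for 16 hours at 37 C. Cytotoxicity was then measured as CellTiter-Glo luminescence after 30 min at room temperature.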

[3] = qHTS assay for small molecules that induce genotoxicity in human embryonic kidney cells expressing luciferase-tagged ATAD5 - cell viability (AID 651634; calls by dose curve; further: nearly all actives have a fitted effect of over 25% in size; further: potency means the concentration at half of the fitted maximal effect)
In short: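 After 15.5 hr incubation with compound at 37C, 5% CO2, HEK293T ATAD5-luciferase cells received CellTiter-Fluor reagent; fluorescence intensity was quantified following 30 min at 37C.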

[4] = qHTS assay for small molecule disruptors of the mitochondrial membrane potential - cell viability (AID 720634; calls by dose curve; further: nearly all actives have a fitted effect of over 20% in size; further: potency means the concentration at half of the fitted maximal effect)
In short: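 ATP-based luminescent viability readout (CellTiter-Glo, 30 min, room temperature) in HepG2 cells multiplexed with the m-MPI membrane potential dye; compound exposure lasted 1 hr at 37 C.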

[5] = qHTS assay to test for compound auto fluorescence at 590 nm (red) in HepG2 cells (AID 720674); further: potency means the concentration at half of the fitted maximal effect
In short: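 Seeding: 2,000 HepG2 cells/well, MEM/10% FBS, overnight 37 C. Dosing: compound vs DMSO. Incubation: 1 hr, 37 C, 5% CO2. Read: fluorescence 540 ex/590 em, Rose Bengal sodium as red reference.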

[6] = qHTS assay to test for compound auto fluorescence at 535 nm (green) in HepG2 cells (AID 720675); further: potency means the concentration at half of the fitted maximal effect
[7] = qHTS assay to test for compound auto fluorescence at 460 nm (blue) in HEK293 cells (AID 720678)
In short: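 Cells were seeded and left to adhere for 4-5 hr at 37C. Compounds were then pin-transferred. After an overnight incubation at 37C under 5% CO2, intrinsic fluorescence at 405/460 nm was measured and referenced to triamterene.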

[8] = qHTS assay to test for compound auto fluorescence at 590 nm (red) in HEK293 cells (AID 720679); further: potency means the concentration at half of the fitted maximal effect
In short: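 Each well held 2,000 HEK293 cells in medium containing 10% dialyzed FBS. Following 4-5 hr attachment at 37C, 23 nL test compound or DMSO was added; plates sat overnight, and red fluorescence (540/590nm) was recorded.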

[9] = qHTS assay to test for compound auto fluorescence at 535 nm (green) in HEK293 cells (AID 720680)
[10] = qHTS assay to test for compound auto fluorescence at 460 nm (blue) in HEK293 cell free culture (AID 720681)
In short: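 Compounds were added to cell-free DMEM with 10% FBS and fluorescence read directly. The blue channel used 405 nm excitation and 460 nm emission, with triamterene as the reference fluorophore.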

[11] = qHTS assay to test for compound auto fluorescence at 535 nm (green) in HEK293 cell free culture (AID 720682)
In short: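 Using fluorescein as calibrant, autofluorescence was quantified at 485/535 nm in cell-free DMEM containing 10% FBS after pintool addition of compound or vehicle.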

[12] = qHTS assay to test for compound auto fluorescence at 590 nm (red) in HEK293 cell free culture (AID 720683); further: potency means the concentration at half of the fitted maximal effect
In short: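 Cell-free wells of DMEM with 10% FBS received compound, and intrinsic fluorescence was read at excitation/emission 540/590 nm. Values expressed as equivalence to Rose Bengal sodium.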

[13] = qHTS assay to test for compound auto fluorescence at 590 nm (red) in HepG2 cell free culture (AID 720684); further: potency means the concentration at half of the fitted maximal effect
In short: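 Auto fluorescence equivalency versus Rose Bengal sodium, red channel Ex/Em 540/590 nm; compounds in cell-free MEM/10% FBS; DMSO vehicle control.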

[14] = qHTS assay to test for compound auto fluorescence at 460 nm (blue) in HepG2 cell free culture (AID 720685)
In short: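 Cell-free plates of MEM plus 10% FBS received 23 nL compound or DMSO vehicle; blue-channel (405/460 nm) intensity scored against triamterene as reference fluorophore.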

[15] = qHTS assay to test for compound auto fluorescence at 535 nm (green) in HepG2 cell free culture (AID 720686); further: potency means the concentration at half of the fitted maximal effect
[16] = qHTS assay to test for compound auto fluorescence at 460 nm (blue) in HepG2 cells (AID 720687)
In short: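 HepG2 cells in MEM with 10% FBS, attached overnight at 37 C, were exposed to compound or DMSO for 1 hr at 37 C, 5% CO2. Blue fluorescence was read at 405/460 nm, with triamterene as reference fluorophore.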

[17] = target: Glucocorticoid receptor (Homo sapiens) (UniProt P04150); experiment: qHTS assay to identify small molecule agonists of the glucocorticoid receptor (GR) signaling pathway (AID 720691; active means well fitted activation curve with a large enough effect in the signal ratio in the repeat runs, not every such curve was filed as active; inconclusive means weak or mixed curves, or effect the other way; inactive means no such curve, though single readings can be large or run the other way; the % refers to the signal ratio); details: GR-bla HeLa, beta-lactamase reporter ratio, 18 h; activation: at 62.4 µM (top of the series) unless noted
Chain of Glucocorticoid receptor (Homo sapiens) (P04150 whole entry, looked up): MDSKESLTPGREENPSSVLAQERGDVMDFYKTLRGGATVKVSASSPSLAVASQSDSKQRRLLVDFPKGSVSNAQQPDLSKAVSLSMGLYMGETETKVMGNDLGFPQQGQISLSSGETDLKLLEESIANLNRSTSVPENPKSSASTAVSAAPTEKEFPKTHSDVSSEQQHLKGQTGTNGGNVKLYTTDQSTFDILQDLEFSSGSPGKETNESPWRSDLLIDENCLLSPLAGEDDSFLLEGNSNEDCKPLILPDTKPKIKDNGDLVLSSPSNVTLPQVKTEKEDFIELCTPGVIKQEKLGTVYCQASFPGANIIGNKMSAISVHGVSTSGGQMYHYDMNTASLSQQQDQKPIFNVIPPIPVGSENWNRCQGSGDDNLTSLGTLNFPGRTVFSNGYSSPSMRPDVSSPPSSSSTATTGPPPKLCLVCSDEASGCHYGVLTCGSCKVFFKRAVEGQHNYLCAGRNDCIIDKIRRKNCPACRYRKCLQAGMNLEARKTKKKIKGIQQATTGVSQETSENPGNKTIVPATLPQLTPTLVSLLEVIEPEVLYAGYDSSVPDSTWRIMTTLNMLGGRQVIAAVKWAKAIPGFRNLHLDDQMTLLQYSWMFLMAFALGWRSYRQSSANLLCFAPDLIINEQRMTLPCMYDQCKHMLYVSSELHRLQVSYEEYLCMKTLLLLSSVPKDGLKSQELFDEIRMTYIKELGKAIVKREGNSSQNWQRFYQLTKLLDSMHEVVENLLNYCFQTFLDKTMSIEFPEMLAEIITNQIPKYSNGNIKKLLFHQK
In short: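 Cells: GR-bla HeLa, endogenous GR with stably integrated GRE-beta-lactamase reporter. Treatment 18 h, 37 C, compounds delivered in DMSO. Detection via LiveBLAzer B/G FRET substrate, 2 h RT, fluorescence intensity.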

[18] = qHTS assay for small molecule disruptors of the mitochondrial membrane potential (AID 720635); further: potency means the concentration at half of the fitted maximal effect
In short: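 HepG2 cells exposed to compound 1 hr at 37C, then Mito-MPS dye 30 min. Ratio read of aggregate (540/590 nm) versus monomer (490/535 nm) fluorescence.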

[19] = target: Glucocorticoid receptor (Homo sapiens) (UniProt P04150); experiment: qHTS assay to identify small molecule antagonists of the glucocorticoid receptor (GR) signaling pathway (AID 720692; active means well fitted inhibition curve with a large enough effect in the signal ratio in the repeat runs, not every such curve was filed as active; inconclusive means weak or mixed curves, or effect the other way; inactive means no such curve, though single readings can be large or run the other way; the % refers to the signal ratio)
In short: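 Quantitative HTS in antagonist format: HeLa cells expressing endogenous GR and a stably integrated GRE-bla reporter, stimulated with 5 nM dexamethasone (final) alongside test compounds for 18 h.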

[20] = qHTS assay for small molecule agonists of the p53 signaling pathway (AID 651631; calls by dose curve; further: nearly all actives have a fitted effect of over 15% in size)
In short: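 Stably transfected HCT-116 cells (beta-lactamase behind p53 response elements) get compounds after a 5 h settling period; 16 h later at 37 °C, FRET substrate is loaded and fluorescence read after 2 h.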
On the % scale 0 is the no-effect control and ±100 the full control effect; tags describe the fitted curve by direction and shape or compound fluorescence and quenching.

CCC(C)(C)CC
inactive: Potency [1] | Potency [2] | Potency [3] | Potency [4] | Potency [5] | Potency [6] | outcome [7] | Potency [8] | outcome [9] | outcome [10] | outcome [11] | Potency [12] | Potency [13] | outcome [14] | Potency [15] | outcome [16] | Potency [17]

CNC(=O)CN(CCN(CCN(CC(=O)[O-])CC(=O)NC)CC(=O)[O-])CC(=O)[O-].O.[Gd+3]
inactive: Potency [1] | Potency [2] | Potency [3] | Potency [4] | Potency [18] | Potency [5] | Potency [6] | outcome [7] | outcome [9] | outcome [10] | outcome [11] | Potency [12] | Potency [13] | outcome [14] | Potency [15] | outcome [16] | Potency [17] | Potency [19]

CCCCOC(=O)CCCCCCCC(=O)OCCCC
inactive: Potency [1] | Potency [2] | Potency [3] | Potency [4] | Potency [18] | Potency [5] | Potency [6] | outcome [7] | Potency [8] | outcome [9] | outcome [10] | outcome [11] | Potency [12] | Potency [13] | outcome [14] | Potency [15] | outcome [16]

CC1=CCCC(C)(C)C12CCC(C)O2 (stereo unspecified)
inactive: Potency [20] | Potency [3] | Potency [4] | Potency [5] | Potency [6] | outcome [7] | Potency [8] | outcome [9] | outcome [10] | outcome [11] | Potency [12] | Potency [13] | outcome [14] | Potency [15] | outcome [16]

CCN(CC)c1ccc2c(-c3ccccc3C(=O)O)c3ccc(=[N+](CC)CC)cc-3oc2c1
inactive: Potency [20] | Potency [4] | outcome [7] | outcome [10] | outcome [14] | outcome [16]
active: Potency [3] 21.7 µM | Potency [5] 1 µM | Potency [6] 31.6 µM | Potency [8] 1.12 µM [fluorescent] | Potency [12] 2 µM [fluorescent] | Potency [13] 1.12 µM [fluorescent] | Potency [15] 31.6 µM [fluorescent]

CCCn1cnc2c1c(=O)n(CCCCC(C)=O)c(=O)n2C
inactive: Potency [20] | Potency [3] | Potency [4] | Potency [18] | Potency [6] | outcome [7] | Potency [8] | outcome [9] | outcome [10] | outcome [11] | Potency [12] | Potency [13] | outcome [14] | Potency [15] | outcome [16] | Potency [17] | Potency [19]

C/C=C/C=C/CO
inactive: Potency [1] | Potency [2] | Potency [3] | Potency [4] | Potency [18] | Potency [5] | Potency [6] | outcome [7] | Potency [8] | outcome [9] | outcome [10] | outcome [11] | Potency [12] | Potency [13] | outcome [14] | Potency [15] | Potency [19]

CCO[Si](CCCCl)(OCC)OCC
inactive: Potency [1] | Potency [2] | Potency [3] | Potency [4] | Potency [6] | outcome [7] | Potency [8] | outcome [10] | outcome [11] | Potency [12] | Potency [13] | outcome [14] | Potency [15] | outcome [16] | Potency [19]
active: Potency [18] 48.1 µM

CC(C)(C)Cl
inactive: Potency [1] | Potency [2] | Potency [3] | Potency [4] | Potency [18] | Potency [6] | outcome [7] | outcome [9] | outcome [10] | outcome [11] | Potency [13] | outcome [14] | Potency [15] | outcome [16]

CCN(CC)CCOC(=O)C(Cc1cccc2ccccc12)CC1CCCO1 (stereo unspecified)
inactive: Potency [1] | Potency [2] | Potency [3] | Potency [4] | fluorescence, relative to Rose Bengal [5] -0.202% [at 18.6 µM] | fluorescence, % of fluorescein control [6] 0.0388% [at 18.6 µM] | fluorescence, % of triamterene [7] 0.0425% [at 18.6 µM] | fluorescence, % of fluorescent control [8] 0.195% [at 18.6 µM] | fluorescence, % of fluorescein [9] 0.0124% [at 18.6 µM] | fluorescence, % of fluorescent control [10] 0.0375% [at 18.6 µM] | activity change [11] -0.0273% [at 18.6 µM] | fluorescence, % of fluorescent control [12] 0.0006% [at 18.6 µM] | fluorescence, % of Rose Bengal [13] 0.633% [at 18.6 µM] | fluorescence, % of fluorescent control [14] -0.0194% [at 18.6 µM] | fluorescence, % of fluorescein control [15] 0.0151% [at 18.6 µM] | fluorescence, % of fluorescent control [16] -0.147% [at 18.6 µM]

C[N+]1(CC2COC(c3ccccc3)(C3CCCCC3)O2)CCCCC1 (stereo unspecified)
inactive: Potency [20] | Potency [3] | Potency [4] | Potency [5] | Potency [6] | outcome [7] | Potency [8] | outcome [9] | outcome [10] | outcome [11] | Potency [12] | Potency [13] | outcome [14] | Potency [15] | outcome [16] | Potency [17]

CC(C)(O)c1ccc(CNC(=O)c2cccnc2Oc2ccc(F)cc2)cc1
inactive: Potency [1] | Potency [2] | Potency [3] | Potency [4] | Potency [18] | Potency [5] | Potency [6] | outcome [7] | Potency [8] | outcome [9] | outcome [10] | outcome [11] | Potency [12] | Potency [13] | outcome [14] | Potency [15] | outcome [16] | Potency [17]

O=C1CCC(=O)O1
inactive: Potency [1] | Potency [2] | Potency [3] | Potency [4] | Potency [18] | Potency [5] | Potency [6] | outcome [7] | Potency [8] | outcome [9] | outcome [10] | outcome [11] | Potency [12] | Potency [13] | outcome [14] | Potency [15] | outcome [16] | Potency [17] | Potency [19]

Brc1c2ccccc2cc2ccccc12
inactive: Potency [1] | Potency [2] | Potency [3] | Potency [5] | Potency [6] | outcome [7] | Potency [8] | outcome [9] | outcome [10] | outcome [11] | Potency [12] | Potency [13] | outcome [14] | Potency [15] | outcome [16] | Potency [19]
active: Potency [4] 55 µM | Potency [18] 30.9 µM | activation [17] 9.34% [inconclusive] [at 79.2 µM]

CC(=O)c1cccc([N+](=O)[O-])c1
inactive: Potency [20] | Potency [2] | Potency [4] | Potency [18] | Potency [5] | Potency [6] | outcome [7] | outcome [9] | outcome [10] | outcome [11] | Potency [13] | outcome [14] | Potency [15] | Potency [19]
